Assay [1] has as its system Staphylococcus aureus. The conditions noted are these: Concentration 20 uM; ASSAY_TEST Inhibition of Bacterial Growth; detection method Absorption (OD600); MEDIA CAMHB; plate type 384well; NBS; CORNING #3640; time 18 hr.
Assay [2] relates to Escherichia coli. The conditions noted are these: Concentration 20 uM; ASSAY_TEST Inhibition of Bacterial Growth; detection method Absorption (OD600); MEDIA CAMHB; plate type 384well; NBS; CORNING #3640; time 18 hr.

Potency and affinity values are given separately.

For orientation: Inhibition means the change of the read-out against control, counted positive when it falls.

Consider `Cc1ccsc1C(=CCCN1CCC[C@@H](C(=O)O)C1)c1sccc1C.Cl` [TIAGABINE HYDROCHLORIDE], for which the Inhibition is recorded as 12.29% in assay [1] and -1.1% in assay [2].

In the case of `C[C@]12CCC(=O)C=C1CC[C@@H]1[C@@H]2C(=O)C[C@@]2(C)[C@H]1CC[C@]2(O)C(=O)CO` [CORTISONE], the figures for the Inhibition in assay [1] and in assay [2] were 18.73% and 3.83%, respectively.

With `CN(C)CCOC(C)(c1ccccc1)c1ccccn1.O=C(O)CCC(=O)O` (stereo not drawn) [DOXYLAMINE SUCCINATE], the Inhibition in assay [1] is 2.51%; in assay [2], 3.89%.

Turning to `CC(C)c1ccc2oc3nc(N)c(C(=O)O)cc3c(=O)c2c1` [AMLEXANOX], the Inhibition is listed as 16.12% in assay [1] and 0.07% in assay [2].

With `CC(C)(C)NC(=O)[C@H]1CC[C@H]2[C@@H]3CC[C@H]4NC(=O)C=C[C@]4(C)[C@H]3CC[C@]12C` [FINASTERIDE], the Inhibition is reported as -0.3% in assay [1] and -5.85% in assay [2].

Consider `COc1cc2nc(N(C)CCCNC(=O)C3CCCO3)nc(N)c2cc1OC` (stereo not drawn) [ALFUZOSIN], for which the values for the Inhibition in assay [1] and in assay [2] were 6% and -0.93%, respectively.

For `CC(C(=O)O)c1cccc(C(=O)c2ccccc2)c1` (stereo not drawn) [KETOPROFEN], the Inhibition was 6.88% in assay [1] and -2.29% in assay [2].

`Cl.Clc1ccc2nsnc2c1NC1=NCCN1` [TIZANIDINE HYDROCHLORIDE]: the figures for the Inhibition in assay [1] and in assay [2] were -18.93% and 6.6%, respectively.

Regarding `Nc1nnc(-c2cccc(Cl)c2Cl)c(N)n1` [LAMOTRIGINE], the results for the Inhibition in assay [1] and in assay [2] were 8.71% and 4.49%, respectively.

In the case of `O=C(O)CCNC(=O)c1ccc(N=Nc2ccc(O)c(C(=O)O)c2)cc1`, the Inhibition is recorded as 1.56% in assay [1] and -1.37% in assay [2].

As to `Nc1ccc(S(=O)(=O)c2ccc(N)cc2)cc1` [DAPSONE], the results for the Inhibition in assay [1] and in assay [2] were -0.58% and 0.96%, respectively.

For the molecule `CC(C)NCC(O)COc1ccc(COCCOC(C)C)cc1.CC(C)NCC(O)COc1ccc(COCCOC(C)C)cc1.O=C(O)/C=C/C(=O)O` (stereo not drawn) [BISOPROLOL FUMARATE], the Inhibition turned out to be 7.74% in assay [1] and 1.99% in assay [2].

Take `COC(=O)C1=C(C)NC(C)=C(C(=O)OCCN(C)Cc2ccccc2)C1c1cccc([N+](=O)[O-])c1.Cl` (stereo not drawn) [NICARDIPINE HYDROCHLORIDE]: the Inhibition in assay [1] is reported as -1.65%; in assay [2] it was 2.23%.

As to `CC[C@H](C)C(=O)O[C@H]1CCC=C2C=C[C@H](C)[C@H](CC[C@@H]3C[C@@H](O)CC(=O)O3)[C@H]21` [MEVASTATIN], the results for the Inhibition in assay [1] and in assay [2] were -0.69% and 8.43%, respectively.

Take `CC(C)Cc1ccc(C(C)C(=O)O)cc1` (stereo not drawn) [IBUPROFEN]: the Inhibition is listed as -8.87% in assay [1] and 0.37% in assay [2].

Consider `C[n+]1ccccc1/C=N/O.[Cl-]` [PRALIDOXIME CHLORIDE], for which the Inhibition in assay [1] came to 12.69%; in assay [2], 4.53%.

In the case of `CC(C)[C@H](N)C(=O)OCCOCn1cnc2c(=O)nc(N)[nH]c21.Cl` [VALACYCLOVIR HYDROCHLORIDE], the Inhibition was 12.39% in assay [1] and 2.88% in assay [2].

With `COc1ccc(C2CNC(=O)C2)cc1OC1CCCC1` (stereo not drawn) [ROLIPRAM], the Inhibition in assay [1] was 10.42%; in assay [2] it was 5.39%.

For `CC[N+](C)(CC)CCOC(=O)C(O)(c1ccccc1)C1CCCCC1.[Br-]` (stereo not drawn) [OXYPHENONIUM BROMIDE], the Inhibition in assay [1] is recorded as 12.65%; in assay [2], 3.27%.

For the molecule `Cc1cccc(C)c1OCC(C)N.Cl` (stereo not drawn) [MEXILETINE HYDROCHLORIDE], the Inhibition in assay [1] was 13.57%; in assay [2], 3.59%.

For `CC1(C)O[C@@H]2C[C@H]3[C@@H]4CCC5=CC(=O)C=C[C@]5(C)[C@@]4(F)[C@@H](O)C[C@]3(C)[C@]2(C(=O)CO)O1` [TRIAMCINOLONE ACETONIDE], the figures for the Inhibition in assay [1] and in assay [2] were 7.65% and 3.69%, respectively.

As for `CC[C@@H]1C(=O)OC[C@@H]1Cc1cncn1C.Cl` [PILOCARPINE HYDROCHLORIDE], the figures for the Inhibition in assay [1] and in assay [2] were 15.92% and 5.77%, respectively.

In the case of `C=C[C@H]1CN2CC[C@H]1C[C@@H]2[C@@H](O)c1ccnc2ccc(OC)cc12` [QUINIDINE], the Inhibition in assay [1] is on record as 10.07%; in assay [2], -1.55%.

In the case of `CC[C@H](C)C(=O)O[C@H]1C[C@H](O)C=C2C=C[C@H](C)[C@H](CC[C@@H](O)C[C@@H](O)CC(=O)[O-])[C@H]21.[Na+]` [PRAVASTATIN SODIUM], the Inhibition was 12.65% in assay [1] and 2.41% in assay [2].

As for `CCCCc1nc(Cl)c(CO)n1Cc1ccc(-c2ccccc2-c2nnn[n-]2)cc1.[K+]` [LOSARTAN POTASSIUM], the Inhibition in assay [1] is reported as -19.73%; in assay [2] it was 5.5%.

Take `CC(=O)OCC(=O)NCCCOc1cccc(CN2CCCCC2)c1.Cl` [ROXATIDINE ACETATE HYDROCHLORIDE]: the Inhibition in assay [1] was 9.98%; in assay [2], 5.49%.

As for `Cc1ccc(N(CC2=NCCN2)c2cccc(O)c2)cc1` [PHENTOLAMINE], the Inhibition is reported as 2.09% in assay [1] and -2.29% in assay [2].

Regarding `CC(C)(C(=O)c1cccnc1)c1cccnc1` [METYRAPONE], the Inhibition is reported as 4.18% in assay [1] and 6.34% in assay [2].

Consider `COCCCC/C(=N\OCCN)c1ccc(C(F)(F)F)cc1.O=C(O)/C=C\C(=O)O` [FLUVOXAMINE MALEATE], for which the Inhibition is reported as 7.49% in assay [1] and 3.58% in assay [2].

As to `CN1CCN(C2=Nc3cc(F)ccc3Cc3ccccc32)CC1` [FLUPERLAPINE], the Inhibition in assay [1] came to 14.37%; in assay [2], 3.9%.

Regarding `CC(=O)O.CNC(=N)NCCC[C@H](N)C(=O)O` [TILARGININE ACETATE], the Inhibition is on record as -13.73% in assay [1] and 6.22% in assay [2].

For `CC(=O)CCCCn1cnc2c1c(=O)n(C)c(=O)n2C` [LOMIFYLLINE], the Inhibition in assay [1] came out at 12.49%; in assay [2] it was 5.02%.

Turning to `CCCN1CCCC[C@H]1C(=O)Nc1c(C)cccc1C.Cl` [ROPIVACAINE HYDROCHLORIDE], the Inhibition worked out at 13.36% in assay [1] and 1.04% in assay [2].

For the molecule `CC(=O)O[C@]1(C(C)=O)CC[C@H]2[C@@H]3C=C(C)C4=CC(=O)CC[C@]4(C)[C@H]3CC[C@@]21C` [MEGESTROL ACETATE], the Inhibition in assay [1] was 14.19%; in assay [2], 0.92%.

As to `CN1CCc2cc(Cl)c(O)cc2[C@@H](c2ccccc2)C1.Cl`, the Inhibition in assay [1] is 10.41%; in assay [2], 0.35%.

For `CN(C)C(=O)Oc1ccc[n+](C)c1.[Br-]` [PYRIDOSTIGMINE BROMIDE], the Inhibition in assay [1] is 10.54%; in assay [2], -0.78%.

In the case of `CNCCC=C1c2ccccc2CCc2ccccc21.Cl` [NORTRIPTYLINE HYDROCHLORIDE], the Inhibition turned out to be 3.19% in assay [1] and 4.29% in assay [2].

In the case of `CN(CCO)CC(O)Cn1cnc2c1c(=O)n(C)c(=O)n2C.O=C(O)c1cccnc1` (stereo not drawn) [XANTHINOL NIACINATE], the results for the Inhibition in assay [1] and in assay [2] were 15.77% and -0.5%, respectively.

For the molecule `CC(O)CO.N[C@@H](C(=O)N[C@@H]1C(=O)N2C(C(=O)O)=C(CSc3c[nH]nn3)CS[C@H]12)c1ccc(O)cc1`, the figures for the Inhibition in assay [1] and in assay [2] were 31.82% and 5.65%, respectively.

As for `C[C@@H](O)[C@H]1C(=O)N2C(C(=O)O)=C(S[C@@H]3CN[C@H](C(=O)N(C)C)C3)[C@H](C)[C@H]12` [MEROPENEM], the figures for the Inhibition in assay [1] and in assay [2] were -14.17% and 7.87%, respectively.

Take `C[C@H]1[C@@H](OC(=O)CCC(=O)O)O[C@@H]2O[C@@]3(C)CC[C@H]4[C@H](C)CC[C@@H]1[C@@]24OO3`: the Inhibition is listed as -17.43% in assay [1] and 12.24% in assay [2].

As for `Cl.O=C(NCC1CCCCN1)c1cc(OCC(F)(F)F)ccc1OCC(F)(F)F` (stereo not drawn), the Inhibition is listed as 10.41% in assay [1] and -6.42% in assay [2].

Consider `O=C1Nc2ccc(Cl)cc2[C@@](C#CC2CC2)(C(F)(F)F)O1` [EFAVIRENZ], for which the Inhibition in assay [1] is 10.66%; in assay [2], -2.05%.

Consider `C[C@]12CC[C@@H]3c4ccc(O)cc4CC[C@H]3[C@@H]1CC[C@@H]2O` [ESTRADIOL], for which the Inhibition in assay [1] is reported as 2.2%; in assay [2], -0.2%.

Consider `COc1ccc(-c2cc(=O)c3c(OC)c(OC)c(OC)c(OC)c3o2)cc1OC` [NOBILETIN], for which the Inhibition in assay [1] is 13.24%; in assay [2], -1.7%.

Take `CC1(C)O[C@@H]2[C@@H](CO[C@@]3(COS(N)(=O)=O)OC(C)(C)O[C@@H]23)O1` [TOPIRAMATE]: the results for the Inhibition in assay [1] and in assay [2] were 3.5% and 6.36%, respectively.

For the molecule `CN1CCN(CCCN2c3ccccc3Sc3ccc(Cl)cc32)CC1.O=C(O)/C=C\C(=O)O.O=C(O)/C=C\C(=O)O` [PROCHLORPERAZINE MALEATE], the Inhibition is recorded as 13.38% in assay [1] and 1.77% in assay [2].

For `CCN(CC)CCNC(=O)c1ccc(N)cc1.Cl` [PROCAINAMIDE HYDROCHLORIDE], the results for the Inhibition in assay [1] and in assay [2] were -10.39% and -0.2%, respectively.

On to `COc1c2occc2cc2ccc(=O)oc12` [METHOXSALEN], for which the figures for the Inhibition in assay [1] and in assay [2] were 13.34% and -6.11%, respectively.

Turning to `CC(=O)C1(O)CCC2C3CC(C)C4=CC(=O)C=CC4(C)C3(F)C(O)CC21C` (stereo not drawn), the figures for the Inhibition in assay [1] and in assay [2] were 5.95% and 2.15%, respectively.

As to `Cc1cccc(Nc2ccncc2S(=O)(=O)NC(=O)NC(C)C)c1` [TORSEMIDE], the Inhibition in assay [1] amounted to 4.19%; in assay [2], 6.8%.

With `O=C(O)COCCN1CCN([C@H](c2ccccc2)c2ccc(Cl)cc2)CC1` [LEVOCETIRIZINE], the figures for the Inhibition in assay [1] and in assay [2] were 11.65% and 5.57%, respectively.

Consider `Nc1ccn([C@@H]2O[C@H](CO)[C@@H](O)[C@@H]2O)c(=O)n1` [CYTARABINE], for which the Inhibition in assay [1] is reported as 17.83%; in assay [2], -2.15%.

As to `Nc1nc(Cl)nc2c1ncn2[C@H]1C[C@H](O)[C@@H](CO)O1` [CLADRIBINE], the Inhibition in assay [1] is reported as 6.87%; in assay [2], 14.09%.

In the case of `CC1Cc2ccccc2N1NC(=O)c1ccc(Cl)c(S(N)(=O)=O)c1` (stereo not drawn) [INDAPAMIDE], the figures for the Inhibition in assay [1] and in assay [2] were 5.44% and -0.79%, respectively.

With `CC(C(O)c1ccc(O)cc1)N1CCC(Cc2ccccc2)CC1.O.O=C(O)C(O)C(O)C(=O)O` (stereo not drawn), the Inhibition is given as 9.87% in assay [1] and -1.84% in assay [2].

As for `CC1=Nc2ccc(Cl)cc2S(=O)(=O)N1` [DIAZOXIDE], the Inhibition in assay [1] stood at 9.13%; in assay [2], 5.75%.

For `CCC(C)(C)/N=C(\NC#N)Nc1cccnc1`, the Inhibition in assay [1] is recorded as 1.37%; in assay [2], -2.42%.

In the case of `CNCCCN1c2ccccc2CCc2ccccc21.Cl` [DESIPRAMINE HYDROCHLORIDE], the Inhibition in assay [1] is listed as 7.54%; in assay [2], -0.24%.

Values taken from ChEMBL document CHEMBL4513141, “CO-ADD screening of NIH (USA) - Clinical Collection” (2021).
